Bioassay records (PubChem)
Pf growth 48h: P. falciparum growth inhibition at 48 hours (one generation); P. falciparum luciferase growth in erythrocytes, 48 h; Potency, µM (highest dose often 28.7 µM), hits mostly inhibitors; 310,000 compounds, 5.9% hits; AID 504832
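Growth was read as firefly luciferase luminescence after a 48 h, 37 C, 5% CO2 exposure of compounds to reporter-bearing P. falciparum cultures (0.1% parasitemia, 2% hematocrit final) in Albumax-supplemented RPMI 1640.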
HCV inhibitor: inhibitors of hepatitis C virus infection. Potency, µM (doses to about 41.8 µM), most hits filed as inhibitors. AID 651820. 340,000 compounds, 3.4% hits. Huh7.5.1 HCVcc-Cre infection, luciferase reporter, 44 h
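Cells seeded at 1,000/well and cultured 4 h, then compounds added followed by HCVcc-Cre virus (~0.5 moi). After 44 h further culture, luciferase substrate was added, plates held 15 min at room temperature, and luminescence read for 15 sec.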
Pf growth 96h: inhibits malaria parasite growth, 96 h | P. falciparum luciferase reporter growth, 96 h | Potency, µM (series often up to 28.7 µM), usual class: inhibitors | 320,000 compounds, 6.9% hits
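Parasite growth measured via integrated firefly luciferase reporter in P. falciparum. Infected erythrocytes at 2% hematocrit, 0.05% parasitemia final were treated 96 hours at 37 C under 5% CO2, and luminescence was read.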
AMA1-RON2 inh: inhibitors of Plasmodium falciparum AMA1-RON2 interaction. AlphaScreen AMA1-biotinylated RON2 peptide binding. Potency, µM (doses to about 58.2 µM), usual class: inhibitors. 360,000 compounds, 0.2% hits. AID 720542; note: nearly all actives have a fitted effect of over 45% in size
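AMA1 (3D7) with his tag at 25 nM final met compounds first, then biotinylated RON2 peptide at 25 nM; detection used donor plus acceptor beads, 10 µg/mL apiece, read by AlphaScreen after 30 min at room temperature.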
Of the large screens only hits and unclear results are named; the others gave an inactive call; ! = not active in a repeat. Compounds with a hit are over-represented: about 11% of the library has one in this group of screens. Calls come from the whole dose curve; as a rule, active = well fitted curve in the direction sought with a large enough effect; inconclusive = small, poorly fitted or top-dose-only effect, or another doubt; inactive = no such curve, though single readings can be large; an effect the other way counts as inactive or inconclusive.

CC1CCC2[C@@H](C)C(=O)OC3O[C@]4(C)CCC1C32OO4 (stereo not given in full)	none (no result: Pf growth 48h, Pf growth 96h)
CS(=O)(=O)c1ccc2nc(NC(=O)c3ccccc3Cl)sc2c1	Pf growth 96h inconclusive, AMA1-RON2 inh inconclusive
CCN(CC)CCOc1ccccc1OC	none (no result: HCV inhibitor)
COc1ccc(CN2CCOCCOCCOCC2)cc1	none
COc1ccc(C(=O)c2cc(C(C)=O)c(Nc3ccccc3)s2)cc1	HCV inhibitor 3.2µM, Pf growth 96h inconclusive
N#Cc1cn(Cc2ccco2)c(=O)[nH]c1=O	none (no result: Pf growth 48h, Pf growth 96h)
CN1CCN(c2ccc([N+](=O)[O-])c(-n3nc(-c4ccccc4)c4ccccc4c3=O)c2)CC1	Pf growth 48h inconclusive, HCV inhibitor 4.47µM, Pf growth 96h 8.28µM
O=C(C1CCN(c2nc(-c3ccccc3)nc3c2CCC3)CC1)N1CCC(O)CC1	Pf growth 48h 3.7µM, Pf growth 96h inconclusive
CCOc1cc(S(=O)(=O)N2CC=C(c3ccc(F)cc3)CC2)c(OCC)cc1-n1cnnn1	Pf growth 48h 7.4µM, Pf growth 96h inconclusive
Cc1cc(C)c2cc(C(=O)Nc3ccccc3)[nH]c2c1	Pf growth 48h inconclusive, HCV inhibitor inconclusive, Pf growth 96h 8.3µM
CCOC(=O)CCCCC(=O)c1[nH]c(=O)[nH]c1CSCCO	Pf growth 48h inconclusive, AMA1-RON2 inh 7.5µM (no result: Pf growth 96h)
Cc1onc(-c2ccccc2Cl)c1C(=O)OCC(=O)N1CCCc2ccccc21	Pf growth 48h 9.3µM, HCV inhibitor inconclusive, Pf growth 96h inconclusive
O=C(CC12CC3CC(CC(C3)C1)C2)NC(=S)N1CCCCC1	Pf growth 96h 9.28µM
COc1ccc(/C=c2/sc3n(c2=O)C(c2ccccc2OC)C2=C(N=3)c3ccccc3CC2)cc1O (stereo not given)	Pf growth 48h 2.1µM, HCV inhibitor inconclusive, Pf growth 96h 2.3µM
Cc1ccc(S(=O)(=O)N(CC(O)CN(C)C)c2ccccc2)cc1 (stereo not given)	Pf growth 96h 2.6µM
O=C(O)CCn1c2ccccc2c2nc3ccccc3nc21	none
Cn1c(SCC(=O)N2CCN(c3ccccc3)CC2)nnc1-c1ccncc1	Pf growth 96h 11.7µM
COc1ccc2nc(NC(=O)C3CCCN(S(=O)(=O)c4cccs4)C3)sc2c1 (stereo not given)	Pf growth 48h 9.3µM, HCV inhibitor 13µM, Pf growth 96h inconclusive
CN(C)c1ccc(/C=N/NC(=O)CCc2nc3ccccc3[nH]2)cc1	none
COC(=O)c1ccc([N+](=O)[O-])c(CS(=O)(=O)c2ccc(Cl)cc2)c1	none
CC1(C(=O)NS(=O)(=O)c2ccc(Cl)cc2)CCN1C(=O)c1ccco1 (stereo not given)	none (no result: Pf growth 48h, HCV inhibitor, Pf growth 96h)
Cc1nnc(SCC(=O)N2CC(C)OC(C)C2)n1-c1ccccc1 (stereo not given)	none
Cc1c(OCC(=O)NCCCN2CCCC2=O)ccc2c3c(c(=O)oc12)CCCC3	Pf growth 48h inconclusive, Pf growth 96h 19µM
CC1(C)Cc2c(C#N)c(N3CCN(C(=O)c4ccco4)CC3)nc(-c3ccco3)c2CS1	Pf growth 48h 4.65µM, HCV inhibitor 8.91µM, Pf growth 96h inconclusive, AMA1-RON2 inh inconclusive
CCN(C(=O)c1cc2c(=O)n3cccc(C)c3nc2n1CCCOC)C1CCCCC1	Pf growth 48h inconclusive, HCV inhibitor inconclusive, Pf growth 96h 9.3µM
NC(N)=N/N=C/c1ccc2cccc(OCc3ccccc3)c2n1	Pf growth 48h inconclusive, HCV inhibitor 13µM, Pf growth 96h inconclusive
Cc1cccnc1NC(=O)CCCNC(=O)c1ccc(Cl)cc1	none
CCOC(=O)C1=C(C)N(C)C(=O)NC1c1cccc([N+](=O)[O-])c1 (stereo not given)	none (no result: Pf growth 48h, Pf growth 96h)
CCc1ccc(C2C(C#N)=C(N)SC(N)=C2C#N)cc1	Pf growth 48h 5.86µM
CCOC(=O)C1=C(C)N=c2s/c(=C/c3cccc([N+](=O)[O-])c3O)c(=O)n2C1c1ccc(OC)cc1OC (stereo not given)	Pf growth 48h inconclusive, Pf growth 96h 4.7µM
O=C(COC(=O)c1c2c(nc3ccccc13)CCCCC2)c1ccc(Cl)s1	HCV inhibitor 10µM, Pf growth 96h inconclusive
Cc1nc(N2CCN(C(=O)c3ccc(Cl)cc3)CC2)c(C#N)c2c1COC(C)(C)C2	HCV inhibitor inconclusive (no result: Pf growth 96h)
Cc1ccc(S(=O)(=O)N2CCC(=O)N([C@H](COCc3cccc(Cl)c3)C(C)C)CC2)cc1	none (no result: Pf growth 48h, HCV inhibitor, Pf growth 96h)
Cc1cc(C)cc(NC(=S)Nc2ccc(Cl)c(Cl)c2)c1	Pf growth 48h 13µM
CCOC(=O)C1=C(N)OC2=C(C(=O)CCC2)C1c1ccccc1OCC (stereo not given)	none (no result: Pf growth 96h)
O=C(Cc1ccc(Cl)cc1)Nc1ccccc1C(=O)N1CCCCC1	none
CCc1nc2c(OCC(=O)c3ccc(F)cc3)cccn2c1N(C)C(=O)c1cccs1	none (no result: Pf growth 48h, HCV inhibitor, Pf growth 96h)
CN1/C(=C\C(=O)c2ccco2)C(C)(C)c2ccccc21	Pf growth 48h 1.65µM, HCV inhibitor 11.2µM
CCN(CC)c1ccc(C(=C2C=CC(=[N+](CC)CC)C=C2)c2ccc(S(=O)(=O)O)cc2S(=O)(=O)[O-])cc1	AMA1-RON2 inh inconclusive (no result: Pf growth 48h, Pf growth 96h)
COCCN(CC(=O)NC1CCCCC1)C(=O)/C=C/C(=O)c1ccc(OC)cc1O	HCV inhibitor inconclusive, Pf growth 96h inconclusive
CN(C)CCCN(C(=O)c1ccc(S(=O)(=O)N2CCc3ccccc32)cc1)c1nc2ccc(Cl)cc2s1	Pf growth 48h 10µM, Pf growth 96h 5.2µM (no result: HCV inhibitor)
CNCCC(Oc1ccc(C(F)(F)F)cc1)c1ccccc1 (stereo not given)	Pf growth 48h 15µM, HCV inhibitor inconclusive, Pf growth 96h inconclusive
O=c1ccn(C2CCCO2)c(=O)[nH]1 (stereo not given)	none (no result: Pf growth 48h, Pf growth 96h)
COc1ccccc1N(CC(O)COc1ccc(C)cc1)S(=O)(=O)c1ccccc1 (stereo not given)	Pf growth 48h inconclusive, Pf growth 96h 2.1µM
OCC1O[C@@H](O[C@@H]2C(CO)OC(O)C(O)C2O)C(O)C(O)C1O (stereo not given in full)	none (no result: HCV inhibitor, AMA1-RON2 inh)
O=C(O)c1cccc(-n2c(-c3cnccn3)n[nH]c2=S)c1	Pf growth 96h inconclusive
Cc1ccc(OCCC(=O)Nc2ccc(C)c(F)c2)cc1	HCV inhibitor inconclusive
CCO[C@@H]1OC(C(=O)O)=C[C@H](c2cn(C(C)=O)c3ccccc23)[C@H]1CCCO	none (no result: Pf growth 48h, Pf growth 96h)
CCOC(=O)CCCCC(=O)c1[nH]c(=O)[nH]c1CSc1nc(-c2ccccc2)c(C#N)c(=O)[nH]1	AMA1-RON2 inh inconclusive
Oc1ccc(C[C@@H]2CNCCN2CC2CCCCC2)cc1	Pf growth 48h inconclusive, Pf growth 96h inconclusive
OC1(c2ccc(Cl)cc2)CCN(Cc2cn[nH]c2-c2ccccc2)CC1	Pf growth 48h inconclusive, HCV inhibitor inconclusive, Pf growth 96h 9.28µM
